Data as given in PubChem BioAssay AID588692 (Broad Institute, 2011).
Among all 360,000 compounds or so, about 830 (0.23%) were called active.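 The calls were made as follows: active = mean luciferase reporter signal, scaled so untreated is 0 and the glycosylation-blocking control 100, at or above a set limit in every replicate; inconclusive = mean reaches the limit but not every replicate does; inactive = mean below the limit.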 Many of the other results were omitted from the sample, so actives are more common in it than they were.

assay: D54 reporter luminescence gain compounds – D54 ERlucT cells, set 2, N-linked glycosylation inhibitor project, primary screen (AID 588692); conditions: D54 ERlucT glycosylation luciferase reporter, 24 h; at 12.5 µM; stronger effect = higher value; percent of 100 nM tunicamycin response;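 also: luciferase carries N-glycosylation sites so blocking glycosylation raises the light; 0% = median of neutral control wells and 100% = median of 100 nM tunicamycin wells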

Reporter increase, inactive:
CCCNC(=O)C1(C)CCCN(C(=O)c2oc3ccccc3c2C)C1 (stereo not given) -0.622%
CC[C@H]1OC(=O)[C@H](C)[C@@H](O[C@H]2C[C@@](C)(OC)[C@@H](O)[C@H](C)O2)[C@H](C)[C@@H](O[C@@H]2O[C@H](C)C[C@H](N(C)C)[C@H]2O)[C@](C)(O)C[C@@H](C)[C@@H]2N[C@@H](COCCOC)O[C@H]([C@H]2C)[C@]1(C)O 0.0685%
O=C(/C=C/c1ccc(Cl)cc1)N1CCN(c2ccccc2[N+](=O)[O-])CC1 0.213%
CCN(CC(=O)Nc1c(F)cccc1F)C(=O)C1CCC1 0.369%
O=C(CN1C(=O)NC2(CCc3ccccc32)C1=O)NC1CCCCC1 (stereo not given) 3.09%
CC(=O)NC(c1ccccc1)c1nc(-c2ccccc2C)cs1 (stereo not given) 11.9%
COc1ccc(OC)c2[nH]c(=O)c(CCNC(=O)C(=O)c3c[nH]c4ccccc34)cc12 -0.931%
CCc1c(C)n([O-])c2c([n+]1=O)CCCCC2 2%
COc1cc(C(=S)N2CCOCC2)cc(OC)c1OC(=O)c1cc([N+](=O)[O-])c(C)c([N+](=O)[O-])c1 1.27%
CN(C(=O)CSc1nnc(-c2ccc3c(c2)OCO3)o1)C1CCS(=O)(=O)C1 (stereo not given) 1%
CC(=O)c1ccc(S(=O)(=O)NCCC(=O)N2CCN(c3ccccn3)CC2)cc1 -0.855%
CCCCN(C)C(=O)c1ccc2c(c1)N(CC)C(=O)c1ccccc1S2(=O)=O 2.3%
C/C(=N\NC(=O)OC(C)(C)C)c1ccc[nH]1 -4.4%
COc1ccc(-c2c(C#N)cnc(C)c2C)c(O)c1OC 1.16%
Cc1cccc(C(=O)Nc2ccc(C(=O)/C=C/c3cccs3)cc2)c1 -1.77%
O=C(Nc1ccc(S(=O)(=O)N2CCc3ccccc3C2)cc1)c1ccccc1 -1.85%
O=C(Nc1ccc(N2CCCC2=O)cc1)c1cncc(Br)c1 -9.16%
Cc1[nH]n(C(N)=S)c(=O)c1N=Nc1ccc(Cl)cc1Cl -0.0505%
CN1CCN(Cc2nc3c(c(=O)n(C)c(=O)n3C)n2Cc2cccc3ccccc23)CC1 -0.438%
CC(Sc1nncs1)C(=O)NCc1ccc2c(c1)OCO2 (stereo not given) -1.14%
CC(C)CC1C(=O)N(Cc2cn(CC3CCCCC3)nn2)CCS(=O)(=O)N1Cc1ccc(-c2ccc(Cl)cc2)cc1 (stereo not given) -5.63%
O=C(Cc1ccc([N+](=O)[O-])cc1)NCCc1ccc2c(c1)OCO2 -0.789%
CCN(C(=O)COC(=O)c1cc(S(=O)(=O)N2CCc3ccccc32)ccc1OC)C1CCS(=O)(=O)C1 (stereo not given) -1.41%
O=C(OC(C(=O)NC1CCCC1)c1ccc(F)cc1)c1ccno1 (stereo not given) 3.11%
O=C(Nc1ccccc1F)c1ccc(S(=O)(=O)N2CCCCCC2)cc1 -0.684%
C[C@@H]1CN([C@@H](C)CO)C(=O)c2cc(Br)cnc2O[C@@H]1CN(C)C(=O)C1CCCCC1 -0.264%
CCc1ccccc1NC(=O)Cc1cn(C)c2ccccc12 0.183%
C=CCn1c(SCC(=O)NCCCO)nc2sc3c(c2c1=O)CCC3 0.299%
COc1ccccc1CNC(=O)c1cc(-c2cc(F)ccc2OC)n[nH]1 0.448%
NC(=O)CC(NC(=O)Cc1cccc2ccccc12)c1ccc(NCc2cc(F)ccc2F)c([N+](=O)[O-])c1 (stereo not given) 16%
CC(=O)c1ccc(S(=O)(=O)NC2CC(=O)N(c3ccc4c(c3)OCCO4)C2)cc1 (stereo not given) 0.667%
O=C(O)CSCC(=O)Nc1ccc(C(F)(F)F)cc1 1.33%
O=C1[C@H]2[C@@H](c3ccc(F)cc3)N3C(=O)N(c4ccc(C(F)(F)F)cc4)C(=O)[C@@]3(Cc3ccccc3)[C@H]2C(=O)N1C1CCCCC1 -7.93%
CN(C)C(=O)N=NC(=O)N(C)C 0.968%
COc1ccccc1C(=O)COC(=O)CSCC(=O)Nc1cc(C)on1 1.73%
CS(=O)(=O)N(CC(O)Cn1c2ccccc2c2ccccc21)c1cccc2ccccc12 (stereo not given) -2.21%
Cc1[nH]nc(-c2ccc(OCc3cnn(-c4ccccc4)c3)cc2O)c1Oc1ccc(Cl)cc1 -4.08%
Cc1cccc(S(=O)(=O)N2CN(CC3CCCO3)c3nc4ccccc4nc32)c1 (stereo not given) 0.557%
Cc1ccc(NNC(=O)c2cccs2)cc1Cl 1.56%
C1CC1Cc1noc(CN2CCN(CC3CC3)CC2)n1 -0.901%
CC(CNS(=O)(=O)c1ccc(Br)cc1)CN(C)C (stereo not given) 0.673%
Cc1cccc(C)c1OCCN1CCOCC1 -0.152%
O=C(Cn1cnc2ccccc21)Nc1ccccc1-c1ccccc1 0.271%
COCCn1cnc2c1c(=O)n(CC(=O)NN)c(=O)n2Cc1ccccc1 -0.206%
COCCNc1ncnc2c1ncn2[C@H]1CN(Cc2ccc(OC)cc2)C[C@@H](CO)O1 0.218%
COCCNC(=O)CN1C(=O)CSc2ncccc21 3.24%
COCOc1cccc(CN2CCC(C)(Oc3ccc(SC)cc3)C2)c1 (stereo not given) -0.871%
CCC1=C(OC(=O)N(CC)CC)N2C(=O)OC(=NCCc3c[nH]c4ccccc34)[C@]2(C)[C@H]2C1=CC[C@H]1C(=O)N(CC)C(=O)[C@H]12 -4.07%
Cc1ccccc1NC(=O)c1ccc(COc2ccc3c(C)cc(=O)oc3c2)cc1 -2.09%
O=C(c1ccc(N2CCCC2=O)cc1)N1CCN(c2ccc(C(F)(F)F)cc2[N+](=O)[O-])CC1 -1.99%
O=C(Nc1cccc(Cc2ccccc2)c1)Nc1ccc2nc([C@@H]3O[C@H](CO)[C@@H](O)[C@H](O)[C@H]3O)[nH]c2c1 0.008%
Cc1cccc(C)c1NC(=O)Nc1ccccc1-n1ccnc1 0.968%
CCc1nnc(NC(=O)C2CC(=O)N(c3ccc4c(c3)OCCO4)C2)s1 (stereo not given) 1.58%
CC/C(=N\NC(=O)c1c(C)nc2ccccn12)c1ccc(Cl)cc1 -0.008%
COc1ccc(CNC(=O)C[C@H]2C[C@H](C(=O)N3CCOCC3)[C@@]3(C)c4[nH]c5cc(CCC(=O)N(C)C)ccc5c4CCN3C2=O)cc1OC 1.84%
CC1CCCCN1CCCNc1ccc(C(CC(N)=O)NC(=O)c2ccccc2)cc1[N+](=O)[O-] (stereo not given) 2.79%
Cc1ccccc1Nc1nc(N)nc(CN2CCN(c3ccccn3)CC2)n1 1.95%
CC(C)(C)N1C(=O)[C@H]2[C@@H](c3ccc(Br)cc3)N3C(=O)N(c4cccc(Cl)c4)C(=O)[C@@]3(C)[C@H]2C1=O -3.13%
O=C(N/N=C\c1cccc(Br)c1)c1ccccc1-n1cccc1 0.034%
CN(C)S(=O)(=O)c1ccc(N2CCCC2)c(C(=O)Nc2ccc(Br)cc2F)c1 -1.25%
CC1(C)O[C@@H]2[C@H](O1)[C@@H](COS(=O)(=O)O)O[C@H]2n1ccc(=O)[nH]c1=O 2.9%
CC(C)OCCCNC(=S)N1CCC(C(=O)c2ccc3c(c2)OCCO3)CC1 -1.26%
COc1cc(CCN=Cc2ccccc2O)c([N+](=O)[O-])cc1OC 2.9%
Cn1cnnc1SCc1nnc(-c2ccccc2Br)o1 2.03%
O=C(O)CC(Cc1ccccc1)C(=O)Nc1ccc([N+](=O)[O-])cc1 (stereo not given) -1.27%
COc1cc(OC)cc(C(=O)NCCCn2ccnc2)c1 -1.14%
O=C(COc1ccc(Cl)cc1)Nc1ccc2oc(=O)ccc2c1 -2%
O=C(c1ccccc1)C(Cn1cncn1)C(Sc1ccccc1)c1ccccc1 (stereo not given) -3.83%

Reporter increase, active:
O=C(CCl)Nc1ccc(Sc2ccc(NC(=O)CCl)cc2)cc1 41%
CNC(=O)c1cccc2nc3ccccc3nc12 39.1%
NC(=O)CC(NC(=O)Cc1ccc(Br)cc1)c1ccc(NC2CC3CCC2C3)c([N+](=O)[O-])c1 (stereo not given) 43%
O=C(N/N=C/c1cccc(Br)c1)c1ccc(N2CCCC2=O)cc1 29.6%
C=CCn1c(SCc2c(C)noc2C)nc2sc3c(c2c1=O)CCC(C)C3 (stereo not given) 27.8%
c1ccc2cc3c(NCCN4CCOCC4)ccnc3cc2c1 102%
COc1ccc([C@@H]2[C@@H]3C(=O)N(C(C)(C)C)C(=O)[C@@H]3[C@]3(Cc4ccccc4)C(=O)N(c4cccc(Br)c4)C(=O)N23)cc1 36.7%
COc1ccc(C2=Nn3c(nnc3-c3ccccc3OC)SC2)cc1OC1CCCC1 33.9%
O=C(NCCCn1ccnc1)c1cc(-c2ccccc2)on1 86.5%
COc1ccc2c(c1)[C@H]1[C@H](CO2)[C@H](c2ccccc2)[C@]2(C)C(=O)Nc3cc(F)c(F)cc3C(=O)N12 42%
CCCC(=O)Nc1nc2ccc(NC(=O)c3c(F)c(F)c(OC)c(F)c3F)cc2s1 45.8%
Cc1ccc2nc(SCc3nnc(-c4ccccc4[N+](=O)[O-])o3)c(C#N)cc2c1 35.7%
